Assay results from PubChem BioAssay (EPA / NIEHS).
Where a structure was tested more than once in an assay, its records may differ in their call. Activity calls are given as the source filed them. How the source made its calls: active means hit-call score of the fitted dose curve at least 0.9, where 1 is the maximum; inactive means score below 0.9.

Tests used:
[1] = ATG_M_32_CIS: Attagene CIS-FACTORIAL HepG2 Assay for M32 Transcription Factor (Internal Marker) (AID 2282949); settings: HepG2 Attagene cis-factorial M32 reporter, mRNA; actives raise or lower the signal;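 further: background control marker of the multiplexed CIS panel rather than a real target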
Method in brief: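 Using DMSO as baseline, bidirectional curve fits were applied to reporter mRNA signals. These came from transiently transfected HepG2 cells exposed for 24 h, with RNA analysed by RT-PCR, FAM primer extension, HpaI digestion and CE.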

[2] = target: Hepatocyte nuclear factor 6 (Homo sapiens) (UniProt Q9UBC0); assay: ATG_HNF6_CIS: Attagene CIS-FACTORIAL HepG2 Assay for human Hepatocyte Nuclear Factor 6 (HNF6) (AID 2282952); settings: HepG2 Attagene cis-factorial HNF6 reporter transcription; actives raise or lower the signal
Method in brief: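 Endogenous factor activity read in transiently transfected HepG2 via promoter-regulated reporter transcripts. RNA harvested 24 h post-dosing, reverse-transcribed, PCR-amplified, FAM-labelled, HpaI-digested and resolved by capillary electrophoresis; fitted in both directions against DMSO.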

[3] = ATG_MRE_CIS: Attagene CIS-FACTORIAL HepG2 Assay for human Metal Responsive Element (MRE) (AID 2282954); settings: HepG2 MRE cis-reporter transcription, Attagene multiplex; actives raise or lower the signal
Method in brief: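 Multiplexed cis-reporter assay in human HepG2 liver cells, 24 h incubation with test chemical. Reporter transcripts measured by RT-PCR and capillary electrophoresis; values from bidirectional curve fitting versus DMSO.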

[4] = ATG_PBREM_CIS: Attagene CIS-FACTORIAL HepG2 Assay for human Phenobarbital-responsive Enhancer Module (PBREM) (AID 2282955); settings: HepG2 PBREM cis-reporter, Attagene multiplexed transcription; actives raise or lower the signal
Method in brief: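 Fluorescence of labelled reporter cDNA fragments, resolved by capillary electrophoresis, gives mRNA induction in transfected HepG2 cells treated for 24 h; DMSO serves as negative control and baseline.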

[5] = target: Paired box protein Pax-6 (Homo sapiens) (UniProt P26367); assay: ATG_Pax6_CIS: Attagene CIS-FACTORIAL HepG2 Assay for human Paired Box 6 (PAX6) (AID 2282956); settings: HepG2 CIS-FACTORIAL PAX6 reporter transcription, RNA readout; actives raise or lower the signal
Method in brief: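 Read-out is reporter transcript level, measured by RT-PCR with fluorescent primer extension and capillary electrophoresis after 24 h dosing of transfected HepG2 cells. Activity in either direction fitted relative to DMSO control.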

[6] = ATG_PXRE_CIS: Attagene CIS-FACTORIAL HepG2 Assay for human Pregnane X Receptor Element (PXRE) (AID 2282957); settings: HepG2 Attagene CIS-FACTORIAL PXRE reporter, mRNA; actives raise or lower the signal
Method in brief: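 Reporter transcripts under endogenous PXR-responsive cis-regulation quantified from total RNA of transfected HepG2 cells 24 h post-dosing, via RT-PCR with fluorescent primer extension and capillary electrophoresis. Gain or loss of signal fitted against DMSO baseline.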

[7] = ATG_PPRE_CIS: Attagene CIS-FACTORIAL HepG2 Assay for human Peroxisome Proliferator-activated Response Element (PPRE) (AID 2282958); settings: HepG2 PPRE cis-element reporter, Attagene transcription factor profiling; actives raise or lower the signal
Method in brief: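 Cells are first transfected transiently with the multiplexed reporter library, then dosed for 24 h. Total RNA is reverse-transcribed, amplified, fluorescently end-labeled and HpaI-cut before capillary electrophoresis; activity is fitted bidirectionally against DMSO controls.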

[8] = ATG_RORE_CIS: Attagene CIS-FACTORIAL HepG2 Assay for human RAR-related Orphan Receptor Element (RORE) (AID 2282959); settings: HepG2 Attagene cis-factorial RORE reporter, mRNA; actives raise or lower the signal
Method in brief: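 Cells were HepG2 carrying transfected cis-regulated reporter constructs, dosed for 24 hours. Total RNA was reverse-transcribed and reporter cDNA amplified, fluorescently labeled and sized by capillary electrophoresis. Activity was fitted bidirectionally relative to DMSO.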

[9] = ATG_Sox_CIS: Attagene CIS-FACTORIAL HepG2 Assay for human SRY-box transcription factor (SOX) (AID 2282960); settings: HepG2 Attagene cis-factorial SOX reporter, mRNA; actives raise or lower the signal
Method in brief: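 Transient MRTU transfection of HepG2; 24 h compound incubation; TriZol RNA, oligo(dT) RT, PCR, 6-FAM primer extension, HpaI cut, CE. Bidirectional fit, DMSO = baseline.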

[10] = target: Transcription factor Sp1 (Homo sapiens) (UniProt P08047); assay: ATG_Sp1_CIS: Attagene CIS-FACTORIAL HepG2 Assay for human Specificity Protein 1 (Sp1) (AID 2282961); settings: HepG2 Sp1 cis-reporter transcription, actives raise or lower the signal
Method in brief: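 Endogenous Sp1 activity was gauged in human liver HepG2 cells bearing transfected reporter units under a cis-regulating promoter. After 24 h dosing, reporter mRNA was quantified by RT-PCR with capillary electrophoresis, and activity fitted bidirectionally versus DMSO.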

[11] = ATG_SREBP_CIS: Attagene CIS-FACTORIAL HepG2 Assay for human Sterol Regulatory Element Binding (SREBP) (AID 2282962); settings: HepG2 Attagene cis-factorial SREBP reporter, mRNA; actives raise or lower the signal
Method in brief: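 Endogenous SREBP activity read as cis-element-driven reporter transcript in transiently transfected HepG2, 24 h post-dosing; quantified via RT-PCR plus capillary electrophoresis of fluorescent fragments. Gain or loss of signal fitted relative to DMSO baseline.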

[12] = target: Signal transducer and activator of transcription 3 (Homo sapiens) (UniProt P40763); assay: ATG_STAT3_CIS: Attagene CIS-FACTORIAL HepG2 Assay for human Signal Transducer and Activator of Transcription 3 (STAT3) (AID 2282963); settings: HepG2, Attagene cis-factorial STAT3 reporter transcription; actives raise or lower the signal
Method in brief: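 Cis-factorial format: endogenous transcription factors in HepG2 drive transfected reporter units. After 24 h treatment, reporter RNA was reverse-transcribed, amplified, FAM-labelled and HpaI-digested before CE analysis; activity scored in both directions against DMSO.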

[13] = ATG_TA_CIS: Attagene CIS-FACTORIAL HepG2 Assay for human TA Basal Promoter (AID 2282964); settings: HepG2 Attagene CIS-factorial TA basal promoter reporter; actives raise or lower the signal
Method in brief: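 Fluorescence from labelled RT-PCR reporter fragments, separated by capillary electrophoresis, gives the signal. Cells: HepG2 transiently carrying multiple reporter units, 24 h chemical dosing. Gain or loss relative to DMSO.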

[14] = ATG_TCF_b_cat_CIS: Attagene CIS-FACTORIAL HepG2 Assay for human T-Cell-Factor with beta-catenin (TCF/b-cat) (AID 2282965); settings: HepG2 TCF/beta-catenin cis-reporter transcription, actives raise or lower the signal
Method in brief: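 Endogenous TCF/LEF activity read as reporter transcript level via RT-PCR and capillary electrophoresis fluorescence in transfected HepG2, 24 h exposure; gain or loss of signal fitted against DMSO controls.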

[15] = ATG_TAL_CIS: Attagene CIS-FACTORIAL HepG2 Assay for human TAL Basal Promoter (AID 2282966); settings: HepG2 Attagene cis-factorial TAL promoter reporter; actives raise or lower the signal;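 further: background control endpoint measuring basal TAL promoter reporter mRNA not a specific factor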
Method in brief: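 Background-control endpoint: basal TAL promoter reporter transcripts in transiently transfected HepG2, measured 24 h after dosing. Read-out by RT-PCR with fluorescent primer extension and capillary electrophoresis; gain or loss of signal fitted relative to DMSO.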

[16] = ATG_TGFb_CIS: Attagene CIS-FACTORIAL HepG2 Assay for human Transforming Growth Factor (TGF) (AID 2282967); settings: HepG2 Attagene CIS TGFb reporter, mRNA transcription; actives raise or lower the signal
Method in brief: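 Bidirectional fitting relative to DMSO gave the endpoint. Underlying data: reporter mRNA from HepG2 cells carrying transiently transfected cis-regulated reporter constructs, harvested 24 h after dosing and analyzed by RT-PCR and capillary electrophoresis.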

[17] = ATG_VDRE_CIS: Attagene CIS-FACTORIAL HepG2 Assay for human Vitamin D Receptor Element (VDRE) (AID 2282968); settings: HepG2 VDRE cis-reporter transcription, actives raise or lower the signal
Method in brief: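 Measures endogenous factor activity through cis-element-driven reporter transcripts in transiently transfected HepG2. Cells are treated 24 h; reporter mRNA is quantified by RT-PCR and capillary electrophoresis; fitting is bidirectional.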

[18] = target: Hypoxia-inducible factor 1-alpha (Homo sapiens) (UniProt Q16665); assay: ATG_HIF1a_CIS: Attagene CIS-FACTORIAL HepG2 Assay for human Hypoxia Inducible Factor 1 (HIF1A) (AID 2282951); settings: HepG2 Attagene cis-factorial HIF1a reporter transcription; actives raise or lower the signal
Method in brief: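 Measures endogenous transcription-factor activity through cis-regulated reporter mRNA in HepG2. Cells dosed 24 h; transcripts quantified by RT-PCR with 6-FAM-labelled products separated by capillary electrophoresis; DMSO serves as negative control.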

[19] = target: Heat shock factor protein 1 (Homo sapiens) (UniProt Q00613); assay: ATG_HSE_CIS: Attagene CIS-FACTORIAL HepG2 Assay for human Heat Shock Transcription Factor 1 (HSE) (AID 2282953); settings: HepG2 HSE cis-reporter, Attagene RNA transcription; actives raise or lower the signal
Method in brief: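 Endogenous transcription factor activity captured via cis-promoter reporter units transfected into HepG2; treatment lasted 24 h. Fluorescence intensity of reporter fragments analysed with bidirectional curve fitting, DMSO baseline.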

Sequence of Paired box protein Pax-6 (Homo sapiens) (P26367 whole entry, looked up): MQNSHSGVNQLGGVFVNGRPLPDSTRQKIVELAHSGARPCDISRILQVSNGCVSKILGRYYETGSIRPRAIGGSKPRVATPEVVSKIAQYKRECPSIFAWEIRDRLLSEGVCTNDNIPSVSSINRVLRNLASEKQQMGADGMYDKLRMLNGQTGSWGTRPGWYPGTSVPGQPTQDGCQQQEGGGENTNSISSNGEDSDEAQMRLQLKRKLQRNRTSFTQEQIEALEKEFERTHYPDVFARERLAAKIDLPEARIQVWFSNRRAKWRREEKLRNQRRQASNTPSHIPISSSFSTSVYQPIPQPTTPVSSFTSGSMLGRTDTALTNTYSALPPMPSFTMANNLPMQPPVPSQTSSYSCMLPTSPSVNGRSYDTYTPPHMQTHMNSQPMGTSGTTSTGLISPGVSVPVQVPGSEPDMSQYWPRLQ
Sequence of Signal transducer and activator of transcription 3 (Homo sapiens) (P40763 whole entry, looked up): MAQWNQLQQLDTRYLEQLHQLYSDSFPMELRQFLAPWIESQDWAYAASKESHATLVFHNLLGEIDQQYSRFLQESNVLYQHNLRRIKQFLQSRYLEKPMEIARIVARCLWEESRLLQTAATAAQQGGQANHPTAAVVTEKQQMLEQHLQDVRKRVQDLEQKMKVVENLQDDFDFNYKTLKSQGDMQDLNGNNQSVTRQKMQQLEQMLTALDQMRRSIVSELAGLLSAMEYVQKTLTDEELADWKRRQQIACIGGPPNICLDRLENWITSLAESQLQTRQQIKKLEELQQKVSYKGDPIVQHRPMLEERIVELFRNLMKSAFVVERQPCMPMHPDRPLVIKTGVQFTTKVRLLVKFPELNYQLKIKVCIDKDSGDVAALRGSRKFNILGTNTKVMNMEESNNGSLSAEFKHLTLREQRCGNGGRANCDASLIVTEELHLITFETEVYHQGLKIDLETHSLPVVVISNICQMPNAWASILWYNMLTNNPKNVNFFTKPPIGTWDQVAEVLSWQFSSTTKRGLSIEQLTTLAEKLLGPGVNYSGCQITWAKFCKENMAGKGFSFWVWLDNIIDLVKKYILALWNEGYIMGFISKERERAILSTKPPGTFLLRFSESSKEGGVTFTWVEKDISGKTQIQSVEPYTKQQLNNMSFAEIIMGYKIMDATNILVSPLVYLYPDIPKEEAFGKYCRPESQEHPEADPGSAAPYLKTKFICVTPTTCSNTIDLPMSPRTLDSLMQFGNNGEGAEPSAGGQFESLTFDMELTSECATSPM
Sequence of Hepatocyte nuclear factor 6 (Homo sapiens) (Q9UBC0 whole entry, looked up): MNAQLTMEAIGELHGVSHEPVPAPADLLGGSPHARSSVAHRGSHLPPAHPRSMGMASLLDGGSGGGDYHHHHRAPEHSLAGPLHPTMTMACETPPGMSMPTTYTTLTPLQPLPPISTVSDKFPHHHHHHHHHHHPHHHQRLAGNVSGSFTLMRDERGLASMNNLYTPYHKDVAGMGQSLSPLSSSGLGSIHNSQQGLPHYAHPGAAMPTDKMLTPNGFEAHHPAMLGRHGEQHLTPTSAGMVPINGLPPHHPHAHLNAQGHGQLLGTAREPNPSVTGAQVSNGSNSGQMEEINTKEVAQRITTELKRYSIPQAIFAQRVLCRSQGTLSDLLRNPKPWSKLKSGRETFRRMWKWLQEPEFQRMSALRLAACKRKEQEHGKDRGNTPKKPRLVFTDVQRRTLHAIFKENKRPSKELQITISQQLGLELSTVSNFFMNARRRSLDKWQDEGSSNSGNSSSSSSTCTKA
Sequence of Transcription factor Sp1 (Homo sapiens) (P08047 whole entry, looked up): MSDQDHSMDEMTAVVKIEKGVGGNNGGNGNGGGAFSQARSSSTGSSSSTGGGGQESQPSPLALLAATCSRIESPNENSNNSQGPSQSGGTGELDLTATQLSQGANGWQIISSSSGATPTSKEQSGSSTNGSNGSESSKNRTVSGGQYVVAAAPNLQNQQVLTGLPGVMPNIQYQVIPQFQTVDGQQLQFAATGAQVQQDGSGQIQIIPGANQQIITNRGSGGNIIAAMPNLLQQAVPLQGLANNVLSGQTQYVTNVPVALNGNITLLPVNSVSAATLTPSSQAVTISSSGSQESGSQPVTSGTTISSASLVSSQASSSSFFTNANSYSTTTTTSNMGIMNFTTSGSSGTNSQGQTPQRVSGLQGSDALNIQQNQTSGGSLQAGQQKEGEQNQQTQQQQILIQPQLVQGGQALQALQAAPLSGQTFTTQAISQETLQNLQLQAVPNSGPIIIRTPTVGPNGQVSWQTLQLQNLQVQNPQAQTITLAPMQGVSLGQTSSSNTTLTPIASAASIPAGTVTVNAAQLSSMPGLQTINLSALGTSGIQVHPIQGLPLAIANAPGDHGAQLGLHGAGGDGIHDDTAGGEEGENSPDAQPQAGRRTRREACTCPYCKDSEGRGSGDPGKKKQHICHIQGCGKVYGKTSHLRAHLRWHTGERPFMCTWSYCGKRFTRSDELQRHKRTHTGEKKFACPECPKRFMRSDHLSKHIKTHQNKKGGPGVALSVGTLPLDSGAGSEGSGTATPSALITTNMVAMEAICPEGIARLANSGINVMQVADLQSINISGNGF
Sequence of Hypoxia-inducible factor 1-alpha (Homo sapiens) (Q16665 whole entry, looked up): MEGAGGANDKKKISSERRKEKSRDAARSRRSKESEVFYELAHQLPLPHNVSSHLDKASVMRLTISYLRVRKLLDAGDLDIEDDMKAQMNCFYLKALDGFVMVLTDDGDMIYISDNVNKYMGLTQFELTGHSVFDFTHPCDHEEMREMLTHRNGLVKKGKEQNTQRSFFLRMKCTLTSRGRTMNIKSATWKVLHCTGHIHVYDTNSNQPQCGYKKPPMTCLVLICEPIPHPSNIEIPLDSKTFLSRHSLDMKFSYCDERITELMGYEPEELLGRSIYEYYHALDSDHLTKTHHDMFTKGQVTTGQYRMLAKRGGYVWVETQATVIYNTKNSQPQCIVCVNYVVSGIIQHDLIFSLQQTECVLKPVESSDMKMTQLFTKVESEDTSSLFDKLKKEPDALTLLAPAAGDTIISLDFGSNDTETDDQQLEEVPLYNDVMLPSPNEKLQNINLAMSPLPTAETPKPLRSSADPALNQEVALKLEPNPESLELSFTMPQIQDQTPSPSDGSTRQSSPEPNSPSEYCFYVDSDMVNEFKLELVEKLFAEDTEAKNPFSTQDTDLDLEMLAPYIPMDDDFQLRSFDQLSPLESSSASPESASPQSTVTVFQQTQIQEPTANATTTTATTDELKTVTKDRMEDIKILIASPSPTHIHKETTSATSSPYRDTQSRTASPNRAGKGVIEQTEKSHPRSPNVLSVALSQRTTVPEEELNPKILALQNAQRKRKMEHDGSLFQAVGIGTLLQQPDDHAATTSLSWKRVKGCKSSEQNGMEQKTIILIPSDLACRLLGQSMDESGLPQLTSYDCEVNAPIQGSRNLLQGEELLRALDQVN
Sequence of Heat shock factor protein 1 (Homo sapiens) (Q00613 whole entry, looked up, the tested form may be a part): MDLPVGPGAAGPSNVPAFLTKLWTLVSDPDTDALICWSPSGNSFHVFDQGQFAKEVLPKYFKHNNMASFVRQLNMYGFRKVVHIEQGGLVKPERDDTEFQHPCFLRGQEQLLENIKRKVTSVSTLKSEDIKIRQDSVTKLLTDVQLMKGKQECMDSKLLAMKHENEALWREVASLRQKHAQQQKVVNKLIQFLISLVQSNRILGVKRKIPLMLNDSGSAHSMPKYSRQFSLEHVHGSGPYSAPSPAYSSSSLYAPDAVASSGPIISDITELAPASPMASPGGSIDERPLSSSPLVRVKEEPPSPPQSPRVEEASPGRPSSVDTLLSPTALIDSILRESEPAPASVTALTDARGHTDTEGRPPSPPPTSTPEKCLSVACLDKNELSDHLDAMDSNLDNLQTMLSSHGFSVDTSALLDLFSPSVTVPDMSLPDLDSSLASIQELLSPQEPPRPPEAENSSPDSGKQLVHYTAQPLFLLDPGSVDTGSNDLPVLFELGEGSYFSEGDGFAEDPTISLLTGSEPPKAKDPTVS

| SMILES | outcome [1] | outcome [2] | outcome [3] | outcome [4] | outcome [5] | outcome [6] | outcome [7] | outcome [8] | outcome [9] | outcome [10] | outcome [11] | outcome [12] | outcome [13] | outcome [14] | outcome [15] | outcome [16] | outcome [17] | outcome [18] | AC50 [6] | outcome [19] |
| --- | --- | --- | --- | --- | --- | --- | --- | --- | --- | --- | --- | --- | --- | --- | --- | --- | --- | --- | --- | --- |
| N#CCC#N | inactive | inactive | inactive | inactive | inactive | inactive | inactive | inactive | inactive | inactive | inactive | inactive | inactive | inactive | inactive | inactive | inactive | – | – | – |
| COc1ccccc1N | inactive | inactive | inactive | – | inactive | inactive | – | inactive | inactive | inactive | inactive | inactive | inactive | inactive | inactive | – | – | inactive | 59.1 µM (active) | – |
| CC(C)C(C)(N)C#N (centres undefined) | inactive | inactive | inactive | inactive | inactive | – | – | inactive | inactive | inactive | inactive | inactive | inactive | inactive | inactive | – | inactive | inactive | 26 µM (active) | inactive |
| CC(C)(C1CCC(O)CC1)C1CCC(O)CC1 (centres undefined) | inactive | inactive | inactive | inactive | inactive | – | – | inactive | inactive | inactive | inactive | inactive | inactive | inactive | inactive | inactive | inactive | inactive | 35.3 µM (active) | inactive |
| Oc1c(Cl)cc(Cl)cc1Cl | inactive | – | inactive | inactive | inactive | inactive | – | – | inactive | inactive | inactive | inactive | inactive | inactive | inactive | inactive | – | – | – | inactive |
| CCOc1cc(C=O)ccc1O | inactive | inactive | inactive | inactive | inactive | inactive | – | inactive | inactive | inactive | inactive | inactive | inactive | inactive | inactive | inactive | inactive | – | – | inactive |
| CCOP(=O)(OCC)SCCSCC | inactive | inactive | inactive | – | inactive | – | – | inactive | inactive | inactive | inactive | inactive | inactive | – | inactive | inactive | inactive | inactive | 57.2 µM (active) | inactive |
